# Assay outcomes (PubChem)
# TDP1 cell CPT = qHTS for Inhibitors of human tyrosyl-DNA phosphodiesterase 1 (TDP1): qHTS in cells in presence of CPT; 420,000 tested, 12% active; Potency, µM (doses to about 46.2 µM), for inactives: at the highest dose activity change, negative = growth inhibition, most hits filed as inhibitors; AID 686979, 2013; chicken DT40 Tdp1-/-;hTDP1 cells + 20 nM CPT, ATP luminescence, 48 h; further: potency means the concentration at half of the fitted maximal effect; on the % scale 0 is the no-effect control and ±100 the full control effect; nearly all actives have a fitted effect of over 55% in size
#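 Chicken DT40 Tdp1-/- cells stably complemented with human TDP1 were seeded at 400 cells/well in medium containing 20 nM camptothecin, exposed to pin-transferred compounds, and grown at 37 °C for at least 48 hr. Viability was read as ATP luminescence.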
# DT40 TDP1 no CPT = qHTS for Inhibitors of human tyrosyl-DNA phosphodiesterase 1 (TDP1): qHTS in cells in absence of CPT; AID 686978, 2013; DT40 Tdp1-/- hTDP1 cells, no CPT, ATP luminescence, 48 h; Potency, µM (series often up to 46.2 µM), for the others: at the top dose activity change, negative = growth inhibition, actives largely listed as inhibitors; 420,000 tested, 15% active; further: potency means the concentration at half of the fitted maximal effect; on the % scale 0 is the no-effect control and ±100 the full control effect; nearly all actives have a fitted effect of over 55% in size
#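 Stably hTDP1-transfected Tdp1-null chicken DT40 cells were treated with library compounds minus camptothecin and grown for at least 48 hr at 37 °C, after which cellular ATP was quantified by luminescence.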
# TGFb SMAD3 inh = qHTS for Inhibitors of TGF-b; 410,000 tested, 1.2% active; Potency, µM (series often up to 46.1 µM), inactives show top-dose activity, negative = inhibition, most hits filed as inhibitors; AID 588855, 2011; HepG2 CAGA-GFP TGF-b/SMAD3 reporter, GFP fluorescence, 18 h; TGF-beta stimulated, 500 pg/mL final; further: potency means the concentration at half of the fitted maximal effect; on the % scale 0 is the no-effect control and ±100 the full control effect; nearly all actives have a fitted effect of over 65% in size
#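 TGF-beta reporter screen: HEPG2 CAGA-GFP, 1% FBS, 500 pg/mL TGF-beta final, 18 h; per-cell GFP summed per well; curves fitted and categorized by class.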
# IL-1B inflam inh = qHTS for Inhibitors of Inflammasome Signaling: IL-1-beta AlphaLISA Primary Screen. THP-1 LPS/ATP IL-1B secretion, AlphaLISA, 16 h; stronger effect = lower value. activity change, % at 57.5 µM. 360,000 tested, 4.7% active; in the data active means activity change below about -50%; inconclusive means mostly about -30% to -49%; further: on the % scale 0 is the no-effect control and ±100 the full control effect
#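 THP-1 cells pretreated 1 hr with compounds (up to 57.5 uM final), then stimulated with LPS (250 ng/mL final) plus ATP (1.25 mM final); secreted IL-1B measured by AlphaLISA after 16 hr, decreased signal indicating inhibition.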
# HepG2 tox = qHTS for Inhibitors of TGF-b: Cytotox Counterscreen; Potency, µM (top dose mostly 46.1 µM), without a hit: top-dose activity change, negative = cytotoxicity, actives largely listed as cytotoxic; AID 588856, 2011; 410,000 tested, 0.76% active; HepG2 CAGA-GFP viability, ATP luminescence, 18 h; further: potency means the concentration at half of the fitted maximal effect
#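 HepG2 CAGA-GFP cells (1000/well, DMEM with 1% FBS) received compound, then TGF-beta at 500 pg/mL final, and were incubated 18 hours at 37 degrees C. Viability was read by CellTiter-Glo luminescence. Media-only wells were set as complete cell-killing and DMSO as no toxicity.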
# S-ASM inh = Inhibitors of Secretory Acid Sphingomyelinase (S-ASM): qHTS; Sphingomyelin phosphodiesterase (Homo sapiens), P17405; placental ASM, HMU-PC fluorogenic substrate, 60 min; Potency, µM (titrated, usually from 57.5 µM), without a hit: top-dose activity change, negative = inhibition, actives largely listed as inhibitors; 340,000 tested, 0.006% active; further: potency means the concentration at half of the fitted maximal effect
#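 Steps: dispense placental human ASM, pin compound, wait 10 min at room temperature, add HMU-PC0 substrate at 9 uM final, incubate 60 min at 37 °C, add stop solution raising pH to 10, read fluorescence.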
# * hit, by the source's call; ? = inconclusive; nt = no result given. Hits are enriched below; roughly 19% of the tested compounds scored in any of these assays. Unless noted, the call rests on the fitted dose curve; in most records, active means well fitted curve in the direction sought with a large enough effect; inconclusive means small, poorly fitted or top-dose-only effect, or another doubt; inactive means no such curve, though single readings can be large; an effect the other way counts as inactive or inconclusive.
SMILES,TDP1 cell CPT,DT40 TDP1 no CPT,TGFb SMAD3 inh,IL-1B inflam inh,HepG2 tox,S-ASM inh
O=C(Nc1ccc(F)cc1)c1nc[nH]c1C(=O)Nc1ccc([N+](=O)[O-])cc1,?,15µM*,14%,-1,-5%,-2%
CC1(C(=O)NS(=O)(=O)c2ccc(C#N)cc2)CCN1C(=O)C1(c2ccc(Cl)cc2)CCC1 (stereo not drawn),18µM*,-30%,2%,26,-18%,nt
CC(C)CN(C(=O)COC(=O)c1c2c(nc3ccccc13)CCC2)c1c(N)n(Cc2ccccc2)c(=O)[nH]c1=O,?,?,?,-51*,-17%,-3%
O=C(O)c1cc(Nc2nc(N3CCOCC3)nc(N3CCOCC3)n2)ccc1Cl,-13%,0%,0%,33,11%,6%
CCOC(=O)c1c(CN2CCCCC2)n(C)c2cc(Br)c(OC)cc12,?,11µM*,19%,-2,-22%,-6%
CC(C)(C)OC(=O)NCc1ccc(NC(=O)c2nc[nH]c2C(=O)NCCNC(=O)c2[nH]cnc2C(=O)Nc2ccc(CNC(=O)OC(C)(C)C)cc2)cc1,15µM*,18µM*,8%,60,1%,1%
Cc1cccc(CCNC(=O)c2cccc(NC3=NC4CS(=O)(=O)CC4S3)c2)c1 (stereo not drawn),-7%,0%,-9%,-8,-3%,7%
COCCn1c(=O)[nH]c2cc(C(=O)NCc3ccccc3Cl)ccc2c1=O,?,?,-6%,nt,-1%,nt
O=C(Nc1ccccc1)c1nc[nH]c1C(=O)NCCN(CCNC(=O)c1[nH]cnc1C(=O)Nc1ccccc1)CCNC(=O)c1[nH]cnc1C(=O)Nc1ccccc1,?,23µM*,20µM*,-26,-19%,-18%
Cc1cc(Cl)ccc1NC(=O)C1CCN(S(=O)(=O)c2ccc3[nH]c(=O)ccc3c2)CC1,-28%,-11%,-3%,nt,1%,nt
CCOC(=O)COc1ccc(/C=C(\C#N)c2nc3ccc(C)cc3[nH]2)cc1OC,?,?,?,nt,-61%,nt
CN1Cc2c(N3CCOCC3)nc3sc(C#N)c(N)c3c2CC1(C)C,-21%,?,13%,-23,-9%,249%
Cc1cccc(NC(=O)c2nc[nH]c2C(=O)N[C@@H](C)c2ccccc2)c1,23µM*,29µM*,?,?,-45%,-5%
Cc1c(Cc2ccccc2)c(=O)oc2cc(OCC(=O)NCc3ccccn3)ccc12,?,-17%,-15%,-52*,-50%,3%
O=C(NCCCN1CCOCC1)c1cc(-c2cccc(Br)c2)nc2ccccc12,?,?,0%,-64*,-4%,-2%
CC(=O)Cc1nsc(NC(=O)c2ccc(-c3cccc(Cl)c3)o2)n1,16µM*,16µM*,6%,-29,-1%,-14%
Cc1ccc(NC(=O)N2CCC(CN3CCCCC3)CC2)c(Cl)c1,-1%,-24%,-3%,nt,-1%,nt
O=S(=O)(c1ccccc1)N1CCC2(CC1)CN(Cc1ccccc1)C2,-6%,?,nt,nt,nt,nt
CCOc1ccc(S(=O)(=O)N2CCC(C(=O)NCc3cccnc3)CC2)cc1,-16%,-11%,-5%,0,2%,0%
CC(=O)c1sc2nc(-c3ccccc3)cc(C)c2c1N,6%,?,?,-19,-3%,6%
Cc1ccc2oc(=O)c3cnn(CC(=O)N(C)c4ccc(F)cc4)c3c2c1,0%,-4%,-1%,nt,0%,nt
